Source: PubChem (National Center for Advancing Translational Sciences (NCATS))
p53null 39C tox – p53 null cell cytotoxicity, nonpermissive temperature; AID 904; Potency, µM (doses to about 46.1 µM), inactives show top-dose activity, negative = cell killing, usual class: cytotoxic; 55,000 compounds, 0.97% hits; H1299 p53-null (neo) cells, 39C, ATPlite viability, 24 h;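 note: 0% = DMSO only and -100% = full killing by 100 µM tamoxifen; nearly all actives have a fitted effect of over 50% in size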
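Temperature-shift cytotoxicity format: compound titrations on p53-null or A138V-expressing H1299 cells held 24 hr at 39C, cell ATP then measured, AC50 from Hill model.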
S16 viability – cytotoxicity in S16 Pmp22-F2sN Schwann cells | S16 Pmp22-F2sN Schwann cells viability, CellTiter-Glo, 24 h | Potency, µM (highest dose often 57.5 µM), without a hit: top-dose activity change, negative = cytotoxicity, actives largely listed as cytotoxic | 43,000 compounds, 0.48% hits | AID 1508642; note: nearly all actives have a fitted effect of over 65% in size
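Seed 500-1,000 S16 Pmp22-F2sN cells per well in phenol-red-free DMEM with 10% heat-inactivated FBS; pin-add 23 nL compound; incubate 24 h at 37C; add CellTiter-Glo, wait 15 min protected from light; read luminescence.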
OvCa metastasis – inhibitors of ovarian cancer cell adhesion and invasion in omental model | Potency, µM (titrated, usually from 45.8 µM), without a hit: at the highest dose activity change, negative = inhibition, actives largely listed as inhibitors | 46,000 compounds, 0.1% hits | SKOV3ip1-GFP adhesion/invasion on 3D omental model, fluorescence;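 note: plate controls were DMSO wells for no effect and tomatine positive control wells for full effect; nearly all actives have a fitted effect of over 65% in size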
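A 3D layer of primary human omental fibroblasts, mesothelial cells, fibronectin and collagen I, grown 48 hr, received SKOV3ip1-GFP cells in serum-free medium plus compounds at 0.36-46 umol/L. After 2 hr RT and 16 hr 37 C, fixed adherent GFP cells were counted; normalized to DMSO and tomatine.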
p53null 32C kill – p53 null cell cytotoxicity, permissive temperature. H1299-neo p53 null cells, ATP luminescence, 24 h, 32C. Potency, µM (highest dose often 46.1 µM), for the others: at the top dose activity change, negative = cytotoxicity, usual class: cytotoxic. 55,000 compounds, 0.62% hits. AID 903;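 note: 0% = DMSO only and -100% = full killing by 100 µM tamoxifen; nearly all actives have a fitted effect of over 55% in size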
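AC50 values derive from Hill modelling of qHTS concentration-response data (up to 46 uM) in H1299-neo cells. Cells were treated 24 h at 32C following overnight attachment at 37C; viability was read as cellular ATP.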
PMP22 txn prim – PMP22 gene transcription modulation | S16 Pmp22-F2sN Schwann cells (luciferase reporters placed in the Pmp22 gene), FLuc/NLuc coincidence luminescence, 24 h | Potency, µM (doses to about 57.5 µM), inactives show at the highest dose activity change, negative = inhibition, usual class: inhibitors | 43,000 compounds, 2% hits; active = clear falling dose curves in both reporters; inconclusive = both reporters move, but less clearly or upward; inactive = either reporter flat; the % is the NLuc reporter signal
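S16(c9) Schwann cells with FLuc/NLuc coincidence reporter in the Pmp22 3' UTR; compounds pin-transferred, 24 h at 37C. Dual-luciferase read: FLuc first, then NLuc after Stop&Glo, each 10 min at room temperature.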
pS6 MEF inh – inhibitors of mTORC1 signaling in Tsc2-/- p53-/- MEF cells; Tsc2-/- p53-/- MEF, phospho-rpS6 immunofluorescence/PI, 24 h; Potency, µM (titrated, usually from 38.3 µM), for inactives: top-dose activity change, negative = inhibition, hits mostly inhibitors; 44,000 compounds, 0.78% hits;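 note: plate controls were DMSO for no effect and rapamycin for full effect; nearly all actives have a fitted effect of over 50% in size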
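Plate MEFs (Tsc2-/-, p53-/-, empty vector) in DMEM/10% FBS; after 24 h add compound, incubate 24 h at 37 degree Celsius; fix in PFA/TX-100, block, stain phospho-rpS6 and 10 uM PI; scan at 488 nm; report % positive cells.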
An asterisk follows results filed as active. A selection: hits, their analogues and other compounds. The true share with any hit is near 3%. Unless noted, calls come from the whole dose curve; as a rule, active = well fitted curve in the direction sought with a large enough effect; inconclusive = small, poorly fitted or top-dose-only effect, or another doubt; inactive = no such curve, though single readings can be large; an effect the other way counts as inactive or inconclusive. Unless noted, % is set by controls: 0 for no effect and ±100 for the full control effect; potency is the fitted concentration of half-maximal effect.

How did Cc1ccc2sc(N(CCCN(C)C)C(=O)c3ccco3)nc2c1C do in these assays?
p53null 39C tox: inconclusive; S16 viability: inconclusive; OvCa metastasis: inactive; p53null 32C kill: -12.8%; PMP22 txn prim: inconclusive; pS6 MEF inh: 11.7µM*

How did COc1ccc(S(=O)(=O)NCC(c2ccco2)S(=O)(=O)c2cccs2)cc1OC (centres undefined) do in these assays?
p53null 39C tox: -1.1%; S16 viability: 20µM*; OvCa metastasis: 6.0%; p53null 32C kill: 1.9%; PMP22 txn prim: inconclusive; pS6 MEF inh: -2.5%

What do the screens show for `CCOc1ccc2nc(N3CCN(C(=O)CS(=O)(=O)c4ccc(F)cc4)CC3)sc2c1`?
p53null 39C tox: inconclusive; S16 viability: inconclusive; OvCa metastasis: -8.6%; p53null 32C kill: 10µM*; PMP22 txn prim: inconclusive; pS6 MEF inh: -7.9%

What do the screens show for `COc1ccc2[nH]cc(CCNC(=O)Nc3cc(C)cc(C)c3)c2c1`?
p53null 39C tox: 20µM*; S16 viability: 2.6%; OvCa metastasis: 2.3%; p53null 32C kill: 10.8%; PMP22 txn prim: 2.5%; pS6 MEF inh: -2.4%

What do the screens show for `CCOc1ccc(OCC)c(NC(=O)c2nnn(Cc3cc(Br)ccc3OC)c2N)c1`?
p53null 39C tox: -27.7%; S16 viability: 14.5%; OvCa metastasis: inactive; p53null 32C kill: -6.9%; PMP22 txn prim: -16.0%; pS6 MEF inh: 4.3%

How did COC(=O)c1cccc(NC(=O)c2nsc3ccccc23)c1 do in these assays?
p53null 39C tox: 7.08µM*; S16 viability: -15.6%; OvCa metastasis: inconclusive; p53null 32C kill: 3.16µM*; PMP22 txn prim: 0.7%; pS6 MEF inh: -3.5%

How did CC1=Nc2cc(C(=O)NC3CCC(C)CC3)ccc2Sc2c(C)ccc(C)c21 (centres undefined) do in these assays?
p53null 39C tox: inconclusive; S16 viability: 3.9%; OvCa metastasis: 8.3%; p53null 32C kill: 26.7%; PMP22 txn prim: -115.6%; pS6 MEF inh: -10.5%

What do the screens show for `COC(=O)c1c(C)oc2ccc(N(C(=O)Oc3ccccc3)S(=O)(=O)c3ccc(C(C)(C)C)cc3)cc12`?
p53null 39C tox: 30.7%; S16 viability: -20.6%; OvCa metastasis: -14.5%; p53null 32C kill: 15.4%; PMP22 txn prim: 6.58µM*; pS6 MEF inh: 4.8%

What do the screens show for `O=C(NCCCNc1nc(Nc2cccc(NC(=O)N3CCCC3)c2)ncc1I)c1cccs1`?
OvCa metastasis: -0.7%

Results for COc1ccc(-n2ncc3c(NC4CCCC4)ncnc32)cc1 ?
p53null 39C tox: 7.6%; S16 viability: inconclusive; OvCa metastasis: -0.2%; p53null 32C kill: 5.01µM*; PMP22 txn prim: inconclusive; pS6 MEF inh: -18.1%

Results for Cc1ccc(C(=O)Nc2ccccc2C(=O)O)cc1S(=O)(=O)N1CCCCCC1 ?
p53null 39C tox: 10µM*; S16 viability: 8.4%; OvCa metastasis: 1.7%; p53null 32C kill: 5.01µM*; PMP22 txn prim: -29.8%; pS6 MEF inh: 6.3%

How did CC(C)c1cc(C(C)C)c(CC(=O)NS(=O)(=O)Oc2c(C(C)C)cccc2C(C)C)c(C(C)C)c1 do in these assays?
OvCa metastasis: -10.7%

Results for COC(=O)c1nc2n(n1)C(c1cc(OC)ccc1OC)C=C(c1ccc(Br)cc1)N2 (centres undefined) ?
p53null 39C tox: -2.5%; S16 viability: inconclusive; OvCa metastasis: inconclusive; p53null 32C kill: 18.1%; PMP22 txn prim: inconclusive; pS6 MEF inh: -17.1%

What do the screens show for `COC(=O)c1c(SCC(=O)Nc2cc(F)ccc2F)[nH]c2ccc(C)cc2c1=O`?
p53null 39C tox: inconclusive; S16 viability: inconclusive; OvCa metastasis: 98.4%; p53null 32C kill: inconclusive; PMP22 txn prim: -15.2%; pS6 MEF inh: 2.3%

Results for COc1ccc(C)cc1NC(=O)CCNS(=O)(=O)c1cccc2nonc12 ?
p53null 39C tox: 9.7%; S16 viability: 12.0%; OvCa metastasis: inactive; p53null 32C kill: -5.5%; PMP22 txn prim: -1.1%; pS6 MEF inh: 20.7µM*

How did O=C(Nc1c(Cl)cccc1Cl)c1cc(-c2cccc(O)c2)on1 do in these assays?
p53null 39C tox: 12.6µM*; OvCa metastasis: inactive; p53null 32C kill: 62.4%; pS6 MEF inh: -1.6%

How did Cc1nc2c(C(=O)NCCc3ccc(Cl)cc3)c[nH]n2c(=O)c1Cc1ccccc1F do in these assays?
p53null 39C tox: inconclusive; S16 viability: 17.7%; OvCa metastasis: inactive; p53null 32C kill: inconclusive; PMP22 txn prim: -32.1%; pS6 MEF inh: -6.5%

What do the screens show for `Cc1cccc(NC(=O)CSc2nnc(-c3ccccc3C)o2)c1`?
p53null 39C tox: 10µM*; p53null 32C kill: -20.3%

Results for COc1ccc(OC)c(C2c3c(-c4ccc(Br)cc4)n[nH]c3C(=O)N2c2ccc(Cl)cc2)c1 (centres undefined) ?
p53null 39C tox: 2.6%; S16 viability: inconclusive; OvCa metastasis: inconclusive; p53null 32C kill: 33.5%; PMP22 txn prim: inconclusive; pS6 MEF inh: -12.4%

Results for Clc1ccc(C(c2ccccc2)c2c[nH]c3ccccc23)s1 (centres undefined) ?
p53null 39C tox: -8.8%; S16 viability: 27.3%; OvCa metastasis: 6.1%; p53null 32C kill: 7.0%; PMP22 txn prim: inconclusive; pS6 MEF inh: inconclusive

Results for COc1ccc(S(=O)(=O)c2c(Nc3ccccc3F)sc(C(=O)c3cccc(OC)c3)c2N)cc1 ?
p53null 39C tox: 3.3%; S16 viability: inconclusive; OvCa metastasis: inconclusive; p53null 32C kill: 17.0%; PMP22 txn prim: 4.01µM*; pS6 MEF inh: -26.7%

How did CCOc1cc2ncc(C#N)c(Nc3ccc(F)c(Cl)c3)c2cc1NC(=O)C=CCN(C)C do in these assays?
OvCa metastasis: -2.3%

Results for c1ccc(-c2cc(-c3ccccc3)c3c(n2)-c2ccccc2OC3)cc1 ?
S16 viability: 23.6%; OvCa metastasis: inactive; PMP22 txn prim: 6.9%; pS6 MEF inh: 1.0%

What do the screens show for `c1ccc(-n2ncc3c(NC4CCCC4)ncnc32)cc1`?
p53null 39C tox: inconclusive; S16 viability: 18.1%; OvCa metastasis: -4.8%; p53null 32C kill: 15.8µM*; PMP22 txn prim: -9.7%; pS6 MEF inh: 0.0%

How did CCc1ccc(NC(=O)Cn2c(=O)n(-c3ccccc3)c(=O)c3ccc(C(=O)NCc4ccc5c(c4)OCO5)cc32)cc1 do in these assays?
p53null 39C tox: -15.3%; S16 viability: 5.4%; OvCa metastasis: -2.4%; p53null 32C kill: -14.2%; PMP22 txn prim: inconclusive; pS6 MEF inh: inconclusive

Results for CCOc1ccc2nc(N3CCN(C(=O)c4ccc(S(=O)(=O)CC)cc4)CC3)sc2c1 ?
p53null 39C tox: 19.3%; S16 viability: -28.4%; OvCa metastasis: -6.5%; p53null 32C kill: -12.9%; PMP22 txn prim: -25.7%; pS6 MEF inh: -5.4%

How did COc1cccc([C@@H](C)NCCCc2ccccc2Cl)c1 do in these assays?
OvCa metastasis: -14.5%

Results for CC1CCn2c(nc3cc(C(=O)NCCc4ccccc4)ccc32)C1 (centres undefined) ?
p53null 39C tox: 25.1µM*; S16 viability: 13.4%; OvCa metastasis: inactive; p53null 32C kill: 12.6µM*; PMP22 txn prim: 24.7%; pS6 MEF inh: 2.2%

Results for Cc1ccc(Nc2nc3nonc3nc2Nc2cccc(C(F)(F)F)c2)cc1Cl ?
p53null 39C tox: inconclusive; S16 viability: 11.2µM*; OvCa metastasis: -16.0%; p53null 32C kill: -23.5%; PMP22 txn prim: 7.61µM*; pS6 MEF inh: inconclusive
